Test results from PubChem BioAssay AID393 (SGCOxCompounds, 2006).
Calls of active or inactive are those of the source. No rule for the calls is given here.

These compounds were tested against Serine/threonine-protein kinase pim-1 (Homo sapiens) (UniProt P11309) (assay: compound-induced PIM1 thermal stabilization – biophysical, human, melting temperature shift (AID 393)). Conditions: Thermal shift assay, at 10 µM, stronger effect = higher value; protein 2 µM, buffer 10 mM Na Citrate, pH 6.5, NaCl 150 mM unless noted.
Sequence of Serine/threonine-protein kinase pim-1 (Homo sapiens) (P11309 whole entry, looked up): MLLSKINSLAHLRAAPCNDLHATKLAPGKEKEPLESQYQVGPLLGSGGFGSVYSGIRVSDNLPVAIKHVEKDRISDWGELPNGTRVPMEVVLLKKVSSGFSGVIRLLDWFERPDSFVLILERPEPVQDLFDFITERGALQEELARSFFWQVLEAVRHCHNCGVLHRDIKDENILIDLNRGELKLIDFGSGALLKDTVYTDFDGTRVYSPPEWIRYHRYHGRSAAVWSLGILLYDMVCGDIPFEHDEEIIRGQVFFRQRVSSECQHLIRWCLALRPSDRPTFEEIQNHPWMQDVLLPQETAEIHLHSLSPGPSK

Row | SMILES | Tm shift
1 | O=C1Nc2ccccc2/C1=C\c1cnc[nH]1 | 3.92 Celsius [protein 3 µM, buffer 10 mM HEPES] (active)
2 | N#C/C(=C1\Nc2ccccc2S1)c1ccnc(NCCc2cccnc2)n1 | 10.3 Celsius (active)
3 | CCn1cnc2c(Nc3cccc(Cl)c3)nc(N[C@@H]3CCCC[C@@H]3N)nc21 | 5.8 Celsius (active)
4 | Cc1c2ccncc2c(C)c2c1[nH]c1ccccc12 | 8.6 Celsius (active)
5 | O=C1NC(=O)c2c1c1c3ccccc3n3c1c1c2c2ccccc2n1[C@@H]1CCC3O1 | 12.7 Celsius [protein 2 µM, buffer 10 mM PIPES, pH 6.5, NaCl 150 mM] (active)
